Results filed as inconclusive are left out. Activity calls are given as the source filed them. Unless noted, the call rests on the fitted dose curve; in most records, active means well fitted curve in the direction sought with a large enough effect; inconclusive means small, poorly fitted or top-dose-only effect, or another doubt; inactive means no such curve, though single readings can be large; an effect the other way counts as inactive or inconclusive.
Legend:
[1] = qHTS to identify inhibitors of the type 1 interferon - major histocompatibility complex class I in skeletal muscle: primary screen against the NCATS Pharmaceutical Collection (AID 1347407);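 further: luminescence of HiBiT knocked into endogenous HLA-B as interferon-induced MHC class I level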; further: potency means the concentration at half of the fitted maximal effect
Summary of the method: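 Cells were seeded with 4 ng/ml IFN-beta, incubated 1 h, then dosed with compounds over eight 1:5 steps up to 46 uM final. After 24 h at 37 C, HiBiT lytic reagent was added and luminescence read after 10 min lysis in the dark.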

[2] = target: Protein phosphatase 1D (Homo sapiens) (UniProt O15297); assay: RapidFire Mass Spectrometry qHTS Assay for Modulators of WT P53-Induced Phosphatase 1 (WIP1) (AID 1347424); further: series mostly up to about 63 µM
Summary of the method: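 RapidFire MS readout of dephosphorylated VEPPL-S-QETFS product, with 1 uM isotope-labelled peptide standard. Reaction: 10 nM WIP1, 2 uM phosphopeptide substrate, 5 min, room temperature, after 1 h compound preincubation; stopped with 0.5% formic acid.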

[3] = target: Protein phosphatase 1D (Homo sapiens) (UniProt O15297); assay: Rhodamine-PBP qHTS Assay for Modulators of WT P53-Induced Phosphatase 1 (WIP1) (AID 1347425)
Summary of the method: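 WIP1 (5 nM final) was preincubated with compound for 1 hour at room temperature. It then dephosphorylated 10 uM VEPPL-pS-QETFS peptide in Tris-HCl pH 7.5 with 30 mM MgCl2. Released Pi was detected by 10 uM Rh-PBP fluorescence (ex 525/em 598 nm) read at 1-min intervals for 11 min, as delta f1 - f0.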

[4] = Primary qHTS for inhibitors of La Crosse Virus (LACV) - induced cell death in SH-SY5Y cells (AID 1508616);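 further: top concentration of the series differs between compounds; higher means more rescue of cells from virus-induced death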
Summary of the method: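 Screening measures cell viability in LACV-infected SH-SY5Y cultures. Compound was added before virus (0.01 MOI), and ATP was detected by luminescence 6 days later.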

[5] = target: Calcium and integrin-binding protein 1 (Homo sapiens) (UniProt Q99828); assay: Primary qHTS for Identification of Calcium Integrin Binding Protein 1 (CIB1) Competitor (AID 1508620);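 further: GST tagged CIB1 binding a fluorescein labelled alphaIIb integrin peptide tracer; top concentration of the series differs between compounds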
Summary of the method: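 Fluorescence polarization competition: GST-tagged CIB1 (1 uM final) preincubated with compound 15 min at room temperature, then FITC-labelled alphaIIb peptide (100 nM final) added. After 15 min at room temperature, polarization read at Ex 480/Em 540.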

[6] = A High-Content qHTS Against Drug Library for the Identification of Small Molecules that Inhibit DYT1 Early Onset Primary Dystonia-Associated Cell Pathology (AID 1645839; calls by dose curve; further: potency means the concentration at half of the fitted maximal effect)
Summary of the method: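 Cells were seeded and left for 24 h, then dosed with compound alongside tetracycline induction of mutant EGFP-TorsinA. They were incubated for 48 h, fixed in 4% paraformaldehyde, permeabilized and imaged for mislocalization (%pathology) and cell count.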

[7] = Primary qHTS for small molecule stabilizers of the endoplasmic reticulum resident proteome: Secreted ER Calcium Modulated Protein (SERCaMP) assay (AID 1508630)
Summary of the method: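 The SH-SY5Y reporter protocol was run at 3 concentrations up to 38.3 uM (primary) or 11 concentrations (follow-up): 16 h compound, 100 nM thapsigargin for 4 h, then extracellular luciferase luminescence.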

[8] = Confirmatory qHTS for small molecule stabilizers of the endoplasmic reticulum resident proteome: Secreted ER Calcium Modulated Protein (SERCaMP) assay (AID 1508628); further: series mostly up to about 76 µM; nearly all actives have a fitted effect of over 40% in size
Summary of the method: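 GLuc-SERCaMP-expressing SH-SY5Y cells, pretreated 16 h with compound, are challenged with thapsigargin to empty ER calcium stores; after 4 h, coelenterazine is added directly to the medium and luminescence is imaged.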

Measured: Potency

Calcium and integrin-binding protein 1 (Homo sapiens), sequence (Q99828 whole entry, looked up): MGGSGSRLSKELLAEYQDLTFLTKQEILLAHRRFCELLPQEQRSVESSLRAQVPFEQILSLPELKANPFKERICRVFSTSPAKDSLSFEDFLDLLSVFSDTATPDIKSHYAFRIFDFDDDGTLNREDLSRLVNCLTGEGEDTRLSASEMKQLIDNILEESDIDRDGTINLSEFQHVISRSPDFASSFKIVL
Protein phosphatase 1D (Homo sapiens), sequence (O15297 whole entry, looked up): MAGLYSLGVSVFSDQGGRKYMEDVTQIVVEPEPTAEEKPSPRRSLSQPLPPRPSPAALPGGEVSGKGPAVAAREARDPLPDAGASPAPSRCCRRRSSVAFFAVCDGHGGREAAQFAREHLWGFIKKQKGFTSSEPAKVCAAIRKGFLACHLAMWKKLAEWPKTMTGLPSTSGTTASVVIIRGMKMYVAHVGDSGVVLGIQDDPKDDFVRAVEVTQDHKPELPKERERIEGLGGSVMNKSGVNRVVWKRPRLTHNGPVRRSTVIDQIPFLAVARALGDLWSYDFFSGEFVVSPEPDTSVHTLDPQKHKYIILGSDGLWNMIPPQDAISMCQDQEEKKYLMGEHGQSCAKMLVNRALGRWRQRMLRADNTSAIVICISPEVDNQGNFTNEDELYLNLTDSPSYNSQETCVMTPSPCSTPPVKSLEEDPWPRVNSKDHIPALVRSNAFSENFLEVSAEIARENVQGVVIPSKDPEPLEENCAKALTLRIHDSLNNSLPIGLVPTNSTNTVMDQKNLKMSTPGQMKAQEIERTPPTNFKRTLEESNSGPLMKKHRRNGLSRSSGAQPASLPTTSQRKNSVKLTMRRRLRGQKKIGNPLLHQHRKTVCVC

C/C(=N/NC(=O)c1ccncc1)C(=O)O
not listed: [7] | [8]
inactive: all other assays above

COc1cc(C=O)ccc1O
not listed: [7] | [8]
inactive: all other assays above

COC(=O)/C=C\C(=O)OC
not listed: [7] | [8]
inactive: all other assays above

CCC(C(=O)OCCN1CCOC(c2ccccc2)C1C)c1ccccc1 (stereo not drawn)
not listed: [7] | [8]
inactive: all other assays above

Cc1cnc(NS(=O)(=O)c2ccc(N)cc2)nc1
not listed: [7] | [8]
inactive: all other assays above

NC(=O)NS(=O)(=O)c1ccc(Cl)cc1
not listed: [7] | [8]
inactive: all other assays above

OC[C@]1(O)OC[C@@H](O)[C@H](O)[C@@H]1O
not listed: [7] | [8]
inactive: all other assays above

CC(=O)c1ccc(O)c(C(N)=O)c1
not listed: [7] | [8]
inactive: all other assays above

N=C(N)c1ccc(OCCCOc2ccc(C(=N)N)cc2)cc1
not listed: [7] | [8]
inactive: all other assays above

C1=CC2C3C=CC(C3)C2C1 (stereo not drawn)
not listed: [7] | [8]
inactive: all other assays above

CC1(C)S[C@@H]2[C@H](NC(=O)C(c3ccccc3)S(=O)(=O)O)C(=O)N2[C@H]1C(=O)O (stereo partly drawn)
not listed: [7] | [8]
inactive: all other assays above

CC(=O)N1CCN(c2ccc(O)cc2)CC1
not listed: [7] | [8]
inactive: all other assays above

N#CC1(c2ccc(F)cc2)CCC(=O)CC1
not listed: [7] | [8]
inactive: all other assays above

Cc1coc2ccccc2c1=O
not listed: [7] | [8]
inactive: all other assays above

CCN(CC)CC(=O)Oc1ccc(NC(C)=O)cc1
not listed: [7] | [8]
inactive: all other assays above

CN(C)CCN(Cc1ccsc1)c1ccccn1
not listed: [5] | [8]
inactive: all other assays above

Oc1ccccc1-c1nnco1
not listed: [5] | [8]
inactive: all other assays above

CN1CCC(Nc2ncc3ncnc(Nc4ccc(F)c(Cl)c4)c3n2)CC1
active: [1] 18.7 µM
inactive: [2] | [3] | [5] | [8]

Cc1oc(=O)oc1COC(=O)[C@@H]1N2C(=O)[C@@H](NC(=O)[C@H](N)c3ccccc3)[C@H]2SC1(C)C
not listed: [7] | [8]
inactive: all other assays above

Cc1ccc2c(Cl)cc(Cl)c(O)c2n1
inactive: [1] | [2] | [3] | [4] | [6]

COc1ccc(-n2nc(CCC(=O)N(C)O)cc2-c2ccc(Cl)cc2)cc1
inactive: [1] | [2] | [3] | [5] | [7]

CCOC(=O)[C@H](CCc1ccccc1)N[C@@H](C)C(=O)N(CC(=O)O)C1Cc2ccccc2C1
inactive: [1] | [2] | [3] | [4] | [6]

O=C(O)CCC(=O)OC[C@@H](NC(=O)C(Cl)Cl)[C@H](O)c1ccc([N+](=O)[O-])cc1
not listed: [5] | [8]
inactive: all other assays above

CC(C)NCCCC1(C(N)=O)c2ccccc2-c2ccccc21
inactive: [1] | [2] | [3] | [4] | [6]

Cc1c(C)c2c(c(C)c1OC(=O)CCC(=O)OCCO)CC[C@@](C)(CCC[C@H](C)CCC[C@H](C)CCCC(C)C)O2
active: [6] 5.62 µM
not listed: [5] | [8]
inactive: all other assays above

C=CCOc1cc(Cl)ccc1C(=O)NCCN(CC)CC
inactive: [1] | [2] | [3] | [4] | [6]

Cc1[nH]cnc1-c1ccc(Cl)cc1
inactive: [1] | [2] | [3] | [4] | [6]

CC(C)=CCC/C(C)=C/CC/C(C)=C/CCC(=O)OC/C=C(\C)CCC=C(C)C
inactive: [1] | [2] | [3] | [4] | [6]

C/C(=C1\CCOC(=O)S1)N(C=O)Cc1cnc(C)nc1N
not listed: [5] | [8]
inactive: all other assays above

O=C(OCC(COC(=O)c1cccnc1)(COC(=O)c1cccnc1)COC(=O)c1cccnc1)c1cccnc1
not listed: [5] | [8]
inactive: all other assays above

CN1CCN(N)CC1
not listed: [5] | [8]
inactive: all other assays above

CCOc1ccccc1OCC1CNCCO1 (stereo not drawn)
inactive: [1] | [2] | [3] | [4] | [6]

O=C(CCCl)NCc1ccccc1
inactive: [1] | [2] | [3] | [4] | [6]
